The full list was thinned out, with hits kept by preference.
KDM5B inh: KDM5B demethylase inhibition; AID 1347165; actives 2.6% (n = 220,000); KDM5B demethylase, FDH-coupled NADH fluorescence (FDH is formaldehyde dehydrogenase); Potency, µM (top dose mostly 57.7 µM), actives largely listed as inhibitors; active means well fitted inhibition curve with a large enough effect; further: 0% is about no effect; nearly all actives have a fitted effect of over 70% in size
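Measured: NADH fluorescence change, 30 min, RT. System: KDM5BΔAP 200 nM final, H3K4me3 peptide, α-KG, Fe(II), ascorbate, NAD⁺ plus FDH, pH 7.5 HEPES. Compounds: titrated, 10 min pre-incubation with enzyme.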
Numbers without * were called inactive; i = inactive. Potency means the concentration at half of the fitted maximal effect.

SMILES	KDM5B inh
O=C(Nc1cccc(-c2nnc3n2CCCC3)c1)C1CCCCC1	i
COc1ccccc1CNC(=O)Cc1csc2nc(-c3ccccc3)cn12	i
CCOC(=O)CN1CCCC1c1ccsc1 (stereo not given)	i
COc1cccc(NC(=O)c2cnc3c(c2)N(C(=O)Cc2ccccc2OC)CCC3)c1	i
N#Cc1cccc(CN2CCCC(c3nc4ccc(F)cc4c(=O)[nH]3)C2)c1 (stereo not given)	i
CN1CC(=O)N(C2CCCNC2)Cc2c(NCCc3cccc(F)c3)ncnc21 (stereo not given)	i
O=C(Nc1ccc(Cl)cc1)[C@@H]1COCC(=O)N1Cc1ccc(F)cc1	i
CN1Cc2ccc(NCc3ccccc3)nc2C(C)(C(=O)NCCOc2ccccc2)C1 (stereo not given)	32µM*
O=C(/C=C/c1ccc(Cl)cc1Cl)OCc1c(F)cccc1Cl	i
Cc1ccccc1CCN1CCC(CN(C(=O)c2cnn(C(C)C)c2)C2CCCC2)CC1	i
FC(F)(F)c1nc2ccccc2n1Cc1nnc2n1N=C(c1ccc(Cl)cc1)CS2	i
O=C(Cc1ccc(Br)cc1)NC1=NCCS1	i
COc1ccc(N2CC(c3noc(-c4ccc(F)cc4)n3)CC2=O)cc1OC (stereo not given)	i
Cn1cccc1CN1CCC2(CC1)CC(=O)Nc1ccccc1O2	i
O=C1Nc2ccccc2CC12CCCCN2Cc1ccc(OC(F)(F)F)cc1 (stereo not given)	i
Cc1ccc(Cl)cc1-n1nc(-c2c(C)nc3scc(CC(=O)NCCC(C)C)n3c2=O)cc1C	22µM*
COc1ncccc1-c1cnc2[nH]cc(CC(=O)Nc3cc(C)nn3C)c2c1	40µM*
CNC(=O)[C@@H]1CN(C(=O)c2cccnc2C)C[C@H]1COC	i
CN1CCC(OC2CCN(C(=O)CCCc3ccccc3)CC2)CC1	i
O=C(NCc1ccc(F)cc1)c1nc(-c2ccc(F)cc2)c2ccccn12	32µM*
C=CCOc1cc(C)c2c(c1C)[C@H](O)C([C@H](C)C(=O)N(C)Cc1ccccc1)CC2 (stereo not given in full)	35µM*
CC(C(=O)N(C)CC(=O)Nc1ccccc1C(F)(F)F)N1CCN(Cc2ccccc2F)CC1 (stereo not given)	i
O=C(NC1CC1)c1cccc(NS(=O)(=O)c2ccc(C(F)(F)F)cc2)c1	i
CCCN1CCN(C(=O)c2ccc(-n3nc(C)c(-c4ccccc4)c3NC(C)=O)cc2)CC1	i
CC(C)CNC(=O)N1CCC(N2C(=O)C3(CCCCC3)C2c2ccncc2)CC1 (stereo not given)	i
SMILES	KDM5B inh
Cc1ccnc(NC(=O)CCC(=O)N(CC(=O)NCc2ccccc2)Cc2ccc(F)cc2)c1	i
CC(C)C(=O)NC(=S)Nc1ccc(Cl)cc1	i
Cc1nc2ccn(Cc3cccnc3)c(=O)c2cc1C(=O)N1CCN(c2ccccc2)CC1	i
CC(C)(C)c1nc2cc(NC(=O)c3n[nH]c(=O)c4ccccc34)ccc2o1	i
Cc1ccccc1OCCSC(C)C(=O)NC(C)(C)C (stereo not given)	i
Cc1nc(C2CC(NC(=O)c3cnc(N)nc3C(F)(F)F)C2)cc(=O)[nH]1 (stereo not given)	28µM*
COc1ccc(NC(=O)Nc2ccc(C)n(CC(=O)N3CCCC(C)C3)c2=O)cc1 (stereo not given)	i
COc1ccccc1-c1cc2c(ccn2C)c(C(=O)NCc2cccnc2)n1	i
CC1CCN(Cc2ccc(CNc3ncccc3C#N)cc2)CC1	i
CC(NC(=O)c1ccco1)c1ccccc1OC(F)F (stereo not given)	i
Cc1ncoc1C(=O)NCc1cccnc1N(C)Cc1ccccc1	i
Cn1c(=O)c2c(nc(NCc3ccccc3)n2Cc2ccccc2Br)n(C)c1=O	i
CCCCOc1ccc(/C=C/C(=O)c2ccc(O)c(OC)c2)cc1OCC	i
CN(C)C(=O)c1nc(C(C)(C)C)c2ccccn12	112µM*
O=C(c1cccc(Cl)c1)N1CCN(Cc2nnnn2C2CC2)CC1	i
O=C1[C@@H]2C[C@@H](CN2C2COC2)Oc2ccccc2N1Cc1ccc(OC(F)(F)F)cc1	i
COc1ccc(-c2ccc3ncn(Cc4ccccn4)c(=O)c3n2)cc1F	35µM*
Cc1cccc(OC2CN(C(=O)c3ccc(CCC(C)(C)O)cc3)C2)c1	i
Cc1nc(-c2ccccc2)n(Cc2cc(=O)n3ccccc3n2)c(=O)c1CCO	22µM*
Cc1ccc(-c2cnc(SCC(=O)Nc3ccccc3F)o2)cc1C	i
COCCN1CCCCCC(O)c2cc(C(=O)NCCc3ccccc3)ccc21 (stereo not given)	i
CCS(=O)(=O)N1CCC(NC(=O)c2ccccc2C(=O)c2ccc(Cl)cc2)CC1	i
O=C1CC2(CCN(C(=O)c3ccccc3)CC2)Oc2ccccc2N1	i
